# GALK inhibitor: inhibitors of human galactokinase | Purified GALK, Kinase-Glo residual ATP luminescence | Potency, µM (titrated, usually from 57.5 µM), for inactives: at the top dose activity change, negative = inhibition, most hits filed as inhibitors | 270,000 compounds, 0.007% hits; further: potency means the concentration at half of the fitted maximal effect
#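 Compounds were pin-transferred into ATP buffer (35 uM final), then GALK plus galactose (5 nM, 100 uM final) was added. After 1 h at room temperature, Kinase-Glo Plus was added and luminescence read after 10 min.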
# PI4K2A inh: inhibitors of human PI4K2A; purified PI4K2A, ADP-Glo luminescence, 1 h; hits give low values; AID 1346378; Q9BTU6; 420,000 compounds, 0.13% hits; activity change, negative = inhibition, % at 76.9 µM; in the data active means activity change below about -50%; inconclusive means mostly about -30% to -49%;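 further: -100% = wells without enzyme as full effect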
#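 PI4K2A activity was measured by ADP-Glo luminescence: enzyme (4 ug/mL stock) and phosphatidylinositol (1.2 mM stock) in Tris pH 7.5/MgCl2/EGTA/Triton X-100 buffer were reacted with ATP (300 microM stock) for one hour at ambient temperature.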
# PKM2 activator: increases activity of human pyruvate kinase M2 | P14618 | purified PKM2, Kinase-Glo ATP luminescence, activation; response scale: 0% is enzyme alone, no compound | Potency, µM (top dose mostly 57.5 µM), for inactives: at the highest dose activation, most hits filed as activators | 260,000 compounds, 0.34% hits; further: potency means the concentration at half of the fitted maximal effect; nearly all actives have a fitted effect of over 55% in size
# Target sequence (P14618 whole entry, looked up): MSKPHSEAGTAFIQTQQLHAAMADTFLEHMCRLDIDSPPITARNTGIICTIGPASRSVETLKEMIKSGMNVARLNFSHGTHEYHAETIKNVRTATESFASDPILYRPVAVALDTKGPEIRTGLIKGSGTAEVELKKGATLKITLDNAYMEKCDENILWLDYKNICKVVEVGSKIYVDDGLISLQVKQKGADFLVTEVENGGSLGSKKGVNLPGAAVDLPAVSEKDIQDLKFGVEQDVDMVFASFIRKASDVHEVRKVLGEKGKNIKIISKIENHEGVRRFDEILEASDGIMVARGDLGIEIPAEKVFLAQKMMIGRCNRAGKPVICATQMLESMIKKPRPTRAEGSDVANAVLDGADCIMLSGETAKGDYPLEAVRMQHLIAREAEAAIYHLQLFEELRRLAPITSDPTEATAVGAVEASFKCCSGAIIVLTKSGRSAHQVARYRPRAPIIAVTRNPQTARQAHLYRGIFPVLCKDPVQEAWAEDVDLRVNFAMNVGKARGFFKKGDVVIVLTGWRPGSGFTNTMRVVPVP
#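 ATP formation by purified human PK-M2, quantified via coupled luciferase luminescence after 1 h at room temperature with 0.1 mM ADP and 0.5 mM PEP final.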
# TrxR1 inh: rat TrxR1 inhibition; 390,000 compounds, 1% hits; O89049; Potency, µM (highest dose often 114 µM), for the others: top-dose activity change, negative = inhibition, usual class: inhibitors; recombinant rTrxR1, NADPH fluorescence consumption, selenite substrate; further: potency means the concentration at half of the fitted maximal effect; nearly all actives have a fitted effect of over 65% in size
#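 Rat TrxR1 (90 nM in the dispensed reagent) was pre-reduced with 400 uM NADPH for 5 min at room temperature, then incubated with compound for 15 min. After 400 uM selenite was added, NADPH fluorescence (Ex 340/Em 450 nm) was followed for 8 min.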
# TrxR1 substrate: substrates of rat thioredoxin reductase 1. O89049. purified TrxR1 substrate turnover, NADPH consumption readout. Potency, µM (titrated, usually from 114 µM), for the others: at the highest dose activity change, negative = substrate turnover. 390,000 compounds, 0.01% hits. AID 588456; further: potency means the concentration at half of the fitted maximal effect; nearly all actives have a fitted effect of over 50% in size
#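 Rat TrxR1, dispensed at 90 nM, was prereduced with 400 uM NADPH (final) for 5 min at ~22 deg C, then incubated with compound 15 min before 400 uM selenite. A first-read NADPH fluorescence drop versus no-compound background flagged substrates.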
# An asterisk follows results filed as active; i = inactive; ? = inconclusive; . = not tested or not shown; [ ] = dose if it differs, or a comment. In the library only some 1.2% were active in any assay of this set; here they are far more common. Unless noted, the call rests on the fitted dose curve; in most records, active means well fitted curve in the direction sought with a large enough effect; inconclusive means small, poorly fitted or top-dose-only effect, or another doubt; inactive means no such curve, though single readings can be large; an effect the other way counts as inactive or inconclusive. Unless noted, on the % scale 0 is the no-effect control and ±100 the full control effect.
SMILES,GALK inhibitor,PI4K2A inh,PKM2 activator,TrxR1 inh,TrxR1 substrate
COC(=O)C(NNc1ccccc1C)(NC(=O)c1ccc(F)cc1)C(F)(F)F (stereo unspecified),-2%,-9,-1%,28µM*,-1%
COC(=O)[C@@H]1C[C@@]2(c3ccccc3)c3ccccc3N(S(=O)(=O)c3ccccc3)[C@H]2N1C(=O)CNC/C=C(\C)CCC=C(C)C,.,-4,.,.,.
CC(=O)Nc1ccc(NC2=C(Cl)C(=O)c3ccccc3C2=O)cc1,-2%,-8,-2%,0.56µM*,0%[57.1 µM]
CCOc1ccc(C(=O)CCN2CCCCC2)cc1,6%,14,-7%,0.71µM*,13%
CNS(=O)(=O)c1cc(-c2nn3c(C)nnc3c3ccccc23)ccc1C,.,-2,.,14%[57.1 µM],-1%[57.1 µM]
CC1=C(SCc2ccccc2)C(=O)c2ccccc2C1=O,.,?,.,-43%[57.1 µM],-5%[2.29 µM]
Cc1nc2ccc(S(=O)(=O)N(CC(=O)Nc3cccc(F)c3)Cc3ccccc3)cc2s1,.,-4,.,34%[57.1 µM],4%[57.1 µM]
Cc1ccc(-c2csc(NC(=O)/C=C/c3ccco3)c2C(=O)O)cc1,2%,-1,?,35µM*,-6%
Cc1ccc(NCc2ccc(O)c3ncccc23)cc1C,0%,5,3%,2µM*,5%
CCOC(=O)c1sc2nc(C3CC3)cc(-c3ccc(F)cc3)c2c1N,0%,1,0%,33%,41%
O=S(=O)(Nc1ccc(Cl)cc1)c1ccc2c(c1)CCO2,1%,-9,18µM*,18%,3%
C[C@@H]1COc2cc(Br)ccc2S(=O)(=O)N1Cc1cn(CC2CCCCC2)nn1,.,-1,.,.,.
Cc1ccc(/C=C2\C(=O)NC(=O)N2C)o1,-7%,-6,9%,50µM*,-4%
CNc1ccc(Br)cc(C(=O)/C=C/c2cc(OC)ccc2OC)c1=O,-3%,-13,-8%,35µM*,6%
O=C1CCC(CNc2ccccc2)N1c1ccccc1 (stereo unspecified),.,-5,.,.,.
Cc1ccccc1CS(=O)(=O)Cc1ccc(C(=O)NCc2ccccn2)o1,-1%,14,2%,50µM*,-3%
O=C1CN(CC(=O)N2CCOCC2)c2ccccc2O1,-1%,.,0%,.,.
N#C/C(=C/c1ccc(N2CCCCCC2)o1)c1ccc(Cl)cc1,0%,4,?,8.9µM*,-8%
CCC1=C[C@@H]2CN(C1)Cc1c([nH]c3ccccc13)[C@@](C(=O)OC)(c1cc3c(cc1OC)N(C)[C@H]1[C@@](O)(C(=O)OC)[C@H](OC(C)=O)[C@]4(CC)C=CCN5CC[C@]31[C@@H]54)C2,.,-1,.,28µM*,4%
Cc1cc(Br)cc2c1N(Cc1ccccc1OC(C)C)C(=O)C2=O,.,29,.,22%,-1%
Cc1ccc(CNC(=O)C2CCC(CNS(=O)(=O)c3ccc(C)cc3)CC2)cc1 (stereo unspecified),.,0,.,23%[57.1 µM],-1%[57.1 µM]
CC1=C(C)C(=O)C(CCCCC#CCCCC#CCO)=C(C)C1=O,6%,4,9%,30µM*,5%[57.1 µM]
Cc1nc2ccc(S(=O)(=O)NCC(=O)N(C)Cc3ccccc3Cl)cc2s1,.,4,.,.,.
Nc1cc(-c2ccncc2)c[nH]c1=O,-2%,-55*,-7%,?,?
CN(c1ccc(Cl)cc1)S(=O)(=O)c1nnc(NC(=O)C2CCCCC2)s1,.,0,.,-4%,-5%
SMILES,GALK inhibitor,PI4K2A inh,PKM2 activator,TrxR1 inh,TrxR1 substrate
O=C1C=C(N2CCOCC2)c2ccccc2C1=O,13µM*,-75*,-7%,?,25µM*
COc1ccccc1N1CCN(C(=O)/C=C/c2ccccc2)CC1,-4%,5,-5%,-2%,-2%
COC(=O)c1ccc([C@H]2Nc3ccc(S(=O)(=O)Nc4ccc(C)cc4)cc3[C@H]3C=CC[C@H]32)cc1,.,-6,.,50µM*,3%
CCC(C)n1c(=N)c(C(=O)NC2CCCCC2)cc2c(=O)n3cc(C)ccc3nc21 (stereo unspecified),.,2,.,?,i
COc1cc(C(=O)CCN2CCC(c3ccccc3)C2)cc(OC)c1OC (stereo unspecified),-1%,16,1%,0.5µM*,-7%
CCOC(=O)c1c(C)oc2c1c(C(c1cccnc1)N1CCCCC1)c(O)c1ccccc12 (stereo unspecified),1%,-3,-3%,7.1µM*,2%
